Results filed as inconclusive are left out. Calls of active or inactive are those of the source. The call rests on the fitted dose curve; in most records, active means well fitted curve in the direction sought with a large enough effect in the repeat runs; inconclusive means weak or mixed curves; inactive means no such curve, though single readings can be large; an effect the other way counts as inactive or inconclusive.
Assays:
[1] = qHTS RealTime-Glo MT Cell Viability Assay in HepG2 cells - 40 hour (AID 1224870); further: nearly all actives have a fitted effect of over 50% in size
Outline: (§1)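 HepG2 cells (600/well) mixed with RealTime-Glo MT reagent, settled 5 h at 37 C/5% CO2 before compound addition. Nonlytic NanoLuc luminescence from viable-cell prosubstrate reduction read repeatedly during 40 h treatment at 37 C.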

[2] = A CellTox Green Cytotoxicity Assay to monitor cytotoxicity in HEK293 cells - 40 hour (AID 1224871); further: nearly all actives have a fitted effect of over 45% in size
Outline: (§2)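 HEK293 cells, 600/well, were preincubated 5 hours and then exposed to compounds at 37 C for up to 40 hours. A cell-impermeant cyanine dye staining dead-cell DNA was read by fluorescence at 0, 8, 16, 24, 32 and 40 h time points.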

[3] = qHTS RealTime-Glo MT Cell Viability Assay in HEK293 cells - 16 hour (AID 1224872); further: top concentration of the series differs between compounds; nearly all actives have a fitted effect of over 50% in size
Outline: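 Luminescence generated by NanoLuc from substrate produced by living HEK293 cells served as the viability signal. Each value reflects the reading at its stated time point during continuous 40 h compound exposure at 37 C.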

[4] = qHTS RealTime-Glo MT Cell Viability Assay in HepG2 cells - 8 hour (AID 1224873); further: nearly all actives have a fitted effect of over 55% in size
Outline: as §1

[5] = qHTS RealTime-Glo MT Cell Viability Assay in HEK293 cells - 40 hour (AID 1224874); details: RealTime-Glo luminescence; max response: hits give low values; further: nearly all actives have a fitted effect of over 50% in size
Outline: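 600 cells/well were plated with the nonlytic NanoLuc/prosubstrate reagent, pre-incubated 5 h, then given 23 nL of compound in DMSO. Incubation at 37 C for 40 h, with luminescence from viable-cell-reduced substrate read repeatedly from 0 h.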

[6] = A CellTox Green Cytotoxicity Assay to monitor cytotoxicity in HEK293 cells - 24 hour (AID 1224875); further: series mostly up to about 77 µM; nearly all actives have a fitted effect of over 45% in size
Outline: as §2

[7] = A CellTox Green Cytotoxicity Assay to monitor cytotoxicity in HepG2 cells - 16 hour (AID 1224876); further: nearly all actives have a fitted effect of over 45% in size
Outline: (§3)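 HepG2 cells, 600/well, preincubated 5 h with CellTox Green dye, then exposed to Tox21 compounds in DMSO at 37 C for up to 40 h. Dead-cell DNA fluorescence read at the indicated time point.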

[8] = A CellTox Green Cytotoxicity Assay to monitor cytotoxicity in HepG2 cells - 24 hour (AID 1224878); further: nearly all actives have a fitted effect of over 45% in size
Outline: as §3

[9] = A CellTox Green Cytotoxicity Assay to monitor cytotoxicity in HepG2 cells - 40 hour (AID 1224879); further: nearly all actives have a fitted effect of over 40% in size
Outline: as §3

[10] = qHTS RealTime-Glo MT Cell Viability Assay in HepG2 cells - 32 hour (AID 1224877); further: nearly all actives have a fitted effect of over 55% in size
Outline: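 Tox21 10K library screened in qHTS format on HepG2 cells carrying RealTime-Glo reagents. Compounds were added after a 5 h preincubation, and the luminescent signal from continuous culture was measured repeatedly during 40 h treatment.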
On the % scale 0 is the no-effect control and ±100 the full control effect.

CCNC(=O)C1CC(C)CCC1C(C)C (stereo unspecified)
inactive: outcome [1] | Potency [2] | Potency [3] | outcome [4] | max response [5] 2.62% | outcome [6] | outcome [7] | outcome [8] | Potency [9]

Nc1ncnc(Nc2ccccc2)n1
inactive: outcome [1] | Potency [2] | Potency [3] | outcome [4] | max response [5] 3.02% | outcome [7] | outcome [10] | outcome [8] | Potency [9]

CC(=C(CCOC(=O)C(C)C)SSC(CCOC(=O)C(C)C)=C(C)N(C=O)Cc1cnc(C)nc1N)N(C=O)Cc1cnc(C)nc1N
inactive: outcome [1] | Potency [2] | Potency [3] | outcome [4] | max response [5] 3.74% | outcome [6] | outcome [10]

CCCN1C[C@H](CSC)C[C@@H]2c3cccc4[nH]cc(c34)C[C@H]21
inactive: outcome [1] | Potency [2] | Potency [3] | outcome [4] | max response [5] -0.0801% | outcome [6] | outcome [7] | Potency [9]

CC(C)NCC(O)COc1cccc2[nH]ccc12 (stereo unspecified)
inactive: outcome [1] | Potency [2] | Potency [3] | outcome [4] | max response [5] -0.192% | outcome [7] | outcome [10] | outcome [8] | Potency [9]

Cc1ccsc1/C=C/C1=NCCCN1C
inactive: outcome [1] | Potency [2] | Potency [3] | outcome [4] | max response [5] 2.37% | outcome [6] | outcome [7] | outcome [8] | Potency [9]

CC(COC(C)(C)C)OCCCO (stereo unspecified)
inactive: outcome [1] | Potency [2] | Potency [3] | outcome [4] | outcome [6] | outcome [7] | outcome [10] | outcome [8] | Potency [9]

Cc1ccc(S(=O)(=O)O)c(C)c1
inactive: outcome [1] | Potency [2] | Potency [3] | outcome [4] | max response [5] 3.15% | outcome [7] | outcome [10] | Potency [9]

ClCCCl
inactive: outcome [1] | Potency [2] | Potency [3] | max response [5] -0.252% | outcome [6] | outcome [7] | outcome [10] | outcome [8] | Potency [9]

O=P(O)(O)OP(=O)(O)O
inactive: outcome [1] | Potency [2] | Potency [3] | max response [5] 2.82% | outcome [6] | outcome [7] | outcome [10] | outcome [8] | Potency [9]

O=C(OCC1(COC(=O)c2cccnc2)CCCC(COC(=O)c2cccnc2)(COC(=O)c2cccnc2)C1O)c1cccnc1
inactive: outcome [1] | Potency [2] | Potency [3] | outcome [4] | max response [5] 1.63% | outcome [7] | outcome [10] | Potency [9]

C=C(C)C(=O)OCCNC(C)(C)C
inactive: outcome [1] | Potency [2] | Potency [3] | outcome [4] | max response [5] 0.848% | outcome [7] | outcome [8] | Potency [9]

Cc1ccc(C=O)cc1C
inactive: outcome [1] | Potency [2] | Potency [3] | max response [5] 2.17% | outcome [6] | outcome [7] | outcome [10] | outcome [8] | Potency [9]

COC(=O)CCc1ccc(OCC(O)CNC(C)C)cc1 (stereo unspecified)
inactive: outcome [1] | Potency [2] | Potency [3] | max response [5] 5.47% | outcome [6] | outcome [7] | outcome [10] | outcome [8] | Potency [9]

c1ccc2c(c1)ccc1c3ccccc3ccc21
inactive: outcome [1] | Potency [2] | Potency [3] | outcome [4] | max response [5] 6.22% | outcome [7] | outcome [8] | Potency [9]

CC(N)C(=O)OC(C)(C)Cc1ccc(Cl)cc1 (stereo unspecified)
inactive: outcome [1] | Potency [2] | Potency [3] | outcome [4] | max response [5] -11.9% | outcome [7] | outcome [8] | Potency [9]

CN(C)CCOCCO
inactive: outcome [1] | Potency [2] | Potency [3] | max response [5] -8.11% | outcome [6] | outcome [7] | outcome [10] | outcome [8] | Potency [9]

OCCC(F)(F)C(F)(F)C(F)(F)C(F)(F)C(F)(F)C(F)(F)C(F)(F)C(F)(F)F
inactive: outcome [1] | Potency [2] | Potency [3] | outcome [4] | outcome [6] | outcome [7] | outcome [8] | Potency [9]

Cc1ccc2c(c1)OCC(=O)CO2
inactive: outcome [1] | Potency [2] | Potency [3] | max response [5] -8.18% | outcome [6] | outcome [7] | outcome [10] | outcome [8] | Potency [9]

CC(=O)Nc1ccc(S(=O)(=O)Nc2ccc([N+](=O)[O-])cc2)cc1
inactive: outcome [1] | Potency [2] | Potency [3] | outcome [4] | max response [5] -8.9% | outcome [7] | outcome [8] | Potency [9]

O=S(O)(O)=S
inactive: activity change, negative = cytotoxic [1] 5.36% [at 6.97 µM] | cytotoxicity increase [2] -0.26% [at 6.97 µM] | activity change, negative = cytotoxicity [3] 0.498% [at 6.97 µM] | max response [5] 0.994% | activity change [6] -0.341% [at 6.97 µM] | cytotoxicity increase [7] -0.212% [at 6.97 µM] | activity change, negative = cytotoxic [10] 5.2% [at 6.97 µM] | cytotoxicity [8] -1.5% [at 6.97 µM] | cytotoxicity increase [9] -1.37% [at 6.97 µM]

CCCCCCCCCC(C)=O
inactive: outcome [1] | Potency [2] | Potency [3] | max response [5] 10.3% | outcome [6] | outcome [7] | outcome [10] | outcome [8] | Potency [9]

C[C@@H]1O[C@@H](O[C@@H]2[C@@H](O)[C@H](OCCc3ccc(O)c(O)c3)O[C@H](CO[C@@H]3O[C@H](CO)[C@@H](O)[C@H](O)[C@H]3O)[C@H]2OC(=O)/C=C/c2ccc(O)c(O)c2)[C@H](O)[C@H](O)[C@H]1O
inactive: outcome [1] | Potency [2] | Potency [3] | max response [5] -18.6% | outcome [6] | outcome [7] | outcome [10] | outcome [8]

Reference: PubChem BioAssay (Tox21)
